# Only some compounds are listed: those with a hit (about 6.7% of all), similar ones and a draw of the others.
# T cruzi growth-1: T. cruzi intracellular proliferation inhibitors, primary screen, cell-based, beta-gal Tulahuen parasites, NIH3T3 host, luminescence | hit rate 5.9% among 77,000 | inhibition, % at 8.34 µM | T. cruzi beta-gal in NIH3T3, GalScreen luminescence, 90 h;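 active means mean inhibition above about 93%, with at least 55% of replicates each passing it, limit read from the data, passing the limit was not always enough; inconclusive means only one of those two conditions holds; inactive means neither condition holds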
# C diff growth: C. difficile growth inhibitors, primary screen, HTS; AID 1259249, 2017; hit rate 0.25% among 86,000; Clostridium difficile clinical isolate growth, OD600, 24 h; active compounds read low; growth activity, negative = inhibition, % at 16 µg/mL (by protocol);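 active means mean growth activity at or below -80% and every replicate also at or below -80%; inconclusive means mean at or below -80% but some replicate above -80%; inactive means mean growth activity above -80%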;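 further: 0% = DMSO wells and -100% = levofloxacin 16 µg/mL wells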
# Pf Dd2 inh: P. falciparum Dd2 growth inhibitors, primary screen, SYBR Green fluorescence, single dose replicates; 72 h; active compounds read low; hit rate 2.3% among 94,000; AID 1159554, 2015; activity change, % at 10 µM; in the data active means activity change below about -80%; inconclusive means no clear call, values can overlap the other calls
# T cruzi growth-2: T. cruzi intracellular proliferation inhibitors, confirmation, cell-based, NIH3T3 host, beta-gal parasite, luminescence, cherry-pick; shares compounds with T cruzi growth-1; T. cruzi beta-gal in NIH3T3, GalScreen luminescence, 90 h; inhibition, % at 8.35 µM; hit rate 72% among 5,600; AID 651739, 2012;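 active means mean replicate inhibition above about 95% and at least 55% of replicates individually reaching it, limit read from the data; inconclusive means only one of the two criteria is met; inactive means neither criterion is met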
# T cruzi growth-3: inhibitors of intracellular T. cruzi replication, confirmation, NIH3T3 host cells, beta-gal parasites, cherry-pick, set 2; AID 651740, 2012; inhibition, % at 2.09 µM; hit rate 21% among 5,600; shares compounds with T cruzi growth-1; T. cruzi beta-gal in NIH3T3, GalScreen luminescence, 90 h;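 active means mean inhibition above about 95%, with at least 55% of replicates also reaching it, limit read from the data; inconclusive means meets just one of the two conditions; inactive means meets neither condition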;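 further: plate controls were neutral control median for no effect and positive control median for full effect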
# NIH3T3 tox: cytotoxicity in mouse NIH/3T3 fibroblasts, confirmation, cytotoxicity control for T. cruzi proliferation inhibitor project, cell-based, cherry-pick, single point; shares compounds with T cruzi growth-1; NIH/3T3 viability, CellTiter-Glo ATP luminescence, 90 h; cytotoxicity (signal decrease), % at 8.35 µM; hit rate 14% among 5,600; AID 651742, 2012;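 active means mean signal decrease across replicates above about 35% based on untreated-well scatter, with enough replicates individually passing, limit read from the data; inconclusive means no rule stated though some were filed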;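 further: 0% = median of neutral control wells and 100% = median of positive control wells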
# NIH3T3 tox 2: NIH/3T3 fibroblast cytotoxicity, confirmation, cytotoxicity control, cell-based, cherry-pick, single point, set 2. shares compounds with T cruzi growth-1. NIH/3T3 viability, CellTiter-Glo ATP luminescence, 90 h. inhibition, % at 24.9 µM. hit rate 56% among 5,600;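 active means mean loss of cell viability signal at or above a set limit, and enough replicates individually reaching it; inconclusive means meets only the mean limit or only the replicate share; inactive means meets neither condition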;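 further: 0% = median of neutral control wells and 100% = median of positive control wells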
# * hit, by the source's call; ? = inconclusive; . = no result given.
SMILES,T cruzi growth-1,C diff growth,Pf Dd2 inh,T cruzi growth-2,T cruzi growth-3,NIH3T3 tox,NIH3T3 tox 2
C[C@@H]1CN([C@H](C)CO)S(=O)(=O)c2ccc(Br)cc2O[C@@H]1CN(C)S(=O)(=O)c1ccc(F)cc1,87,.,1,.,.,.,.
O=C(Nc1ccccc1F)N1CCCCN2[C@H](CO)[C@@H](c3ccc(C4=CCCC4)cc3)[C@@H]2C1,79,6,9,.,.,.,.
COCC(=O)N1CC2(C1)CN(Cc1cccc(Cl)c1)[C@H](CO)c1[nH]c3cc(OC)ccc3c12,.,-1,-57,.,.,.,.
CC1C=NC(S(=O)(=O)N2CC[C@@H]3[C@H]2c2cc(-c4cccc(F)c4)ccc2N(C)[C@H]3CO)=N1 (stereo not given in full),?,-6,-37,105*,77,5,3
CCc1cnc(N2[C@H](C#N)[C@H](c3ccc(C#Cc4ccccc4F)cc3)[C@H]2CO)s1,100*,4,-53,91,106*,-9,95*
C[C@@H]1CCCCO[C@@H](CN(C)C(=O)NC2CCCCC2)[C@H](C)CN([C@@H](C)CO)C(=O)c2cc(NC(=O)Nc3cccc4ccccc34)ccc2O1,82,-7,-31,.,.,.,.
O=C(C[C@H]1CC[C@H](NC(=O)C2CCOCC2)[C@@H](CO)O1)Nc1ccc(-c2ccccc2)cc1,-20,-5,-20,.,.,.,.
O=C(C[C@@H]1C[C@H]2c3cc(NS(=O)(=O)c4ccc(F)cc4)ccc3O[C@H]2[C@@H](CO)O1)NCc1ccc(Oc2ccccc2)cc1,115*,.,-16,?,54,37*,67*
C[C@@H]1CCCCO[C@@H](CN(C)C(=O)C2CCCCC2)[C@@H](C)CN([C@H](C)CO)C(=O)c2cc(NC(=O)Nc3cccc4ccccc34)ccc2O1,71,4,-72,.,.,.,.
O=C(Nc1ccccc1)N1C[C@H]2[C@@H](c3ccccc31)[C@H](CO)N2C(=O)Cc1ccccn1,39,-4,-5,.,.,.,.
Cc1cc(C(=O)Nc2cccc3c2O[C@@H](CN(C)Cc2ccc(Oc4ccccc4)cc2)[C@H](C)CN([C@H](C)CO)C3=O)n(C)n1,104*,1,-21,104*,59,15,104*
CO[C@H]1CN(C)C(=O)c2ccc(NC(=O)c3nc4ccccc4s3)cc2OC[C@@H](C)N(Cc2ccncc2)C[C@H]1C,.,.,-31,.,.,.,.
C[C@H]1CCCCO[C@H](CN(C)S(=O)(=O)c2ccc(Cl)cc2)[C@@H](C)CN([C@@H](C)CO)C(=O)c2cc(NC(=O)C3CCCCC3)ccc2O1,110*,0,-85*,110*,101*,2,20
N#C[C@@H]1[C@@H](c2ccccc2)[C@@H](CO)N1S(=O)(=O)c1ccc(-c2ccccc2)cc1,103*,18,48,100*,26,17,20
C[C@H]1CCCCO[C@H](CN(C)C(=O)Cc2ccccc2)[C@@H](C)CN([C@@H](C)CO)C(=O)c2cc(NC(=O)C3CCCCC3)ccc2O1,48,0,-47,.,.,.,.
C[C@@H]1CCCCO[C@H](CN(C)C(=O)Nc2cccc3ccccc23)[C@H](C)CN([C@H](C)CO)C(=O)c2cc(NS(=O)(=O)c3ccccc3)ccc2O1,.,.,-79,.,.,.,.
C[C@@H]1CN([C@H](C)CO)S(=O)(=O)c2ccc(C#CC3CC3)cc2O[C@@H]1CN(C)C(=O)c1cccnc1,34,5,-2,.,.,.,.
CCCNC(=O)N(C)C[C@H]1Oc2ncc(C#CC3CC3)cc2C(=O)N([C@@H](C)CO)C[C@@H]1C,42,.,32,.,.,.,.
CCCN(C)C[C@@H]1Oc2ncc(-c3cccnc3)cc2C(=O)N([C@H](C)CO)C[C@H]1C,4,1,-40,.,.,.,.
C[C@@H]1CN([C@@H](C)CO)C(=O)c2cc(NC(=O)Nc3ccc(C(F)(F)F)cc3)ccc2O[C@@H](C)CCCCO[C@@H]1CN(C)Cc1ccc2c(c1)OCO2,123*,-10,-66,98*,113*,14,20
O=C(C[C@@H]1CC[C@@H]2[C@H](COC[C@@H](O)CN2Cc2ccccc2F)O1)N[C@@H]1CCN(Cc2ccccc2)C1,99*,.,-19,80,46,-18,-47
Cc1cccc(-c2ccc(C3[C@@H]4CN(Cc5ccccc5)C[C@H]3N4)cc2)c1 (stereo not given in full),.,-36,-11,.,.,.,.
C[C@H](CO)N1C[C@H](C)[C@H](CN(C)C(=O)Cc2ccccn2)Oc2ncc(-c3ccncc3)cc2C1=O,3,-3,10,.,.,.,.
O=C(C[C@@H]1CC[C@H]2[C@@H](COC[C@@H](O)CN2Cc2ccccc2F)O1)N[C@H]1CCN(Cc2ccccc2)C1,32,.,-29,.,.,.,.
O=C(C[C@@H]1CC[C@H]2[C@@H](COC[C@@H](O)CN2Cc2cc(F)ccc2F)O1)N[C@H]1CCN(Cc2ccccc2)C1,49,1,-24,.,.,.,.
SMILES,T cruzi growth-1,C diff growth,Pf Dd2 inh,T cruzi growth-2,T cruzi growth-3,NIH3T3 tox,NIH3T3 tox 2
CO[C@H]1CN(C)C(=O)c2ccc(NS(=O)(=O)c3ccc(C)cc3)cc2OC[C@H](C)N(C(=O)NC(C)C)C[C@H]1C,-23,.,.,.,.,.,.
COc1ccccc1CN1CC[C@@H]2[C@H]1c1cc(-c3cccc(F)c3)ccc1N[C@@H]2CO,26,-1,-76,.,.,.,.
C[C@@H]1CN([C@H](C)CO)C(=O)c2cc(NC(=O)Nc3ccc(F)cc3)ccc2O[C@@H](C)CCCCO[C@@H]1CN(C)C(=O)Cc1ccccc1,87,3,?,.,.,.,.
CC(=O)N(C)C[C@@H]1[C@H](c2ccc(-c3ccccc3F)cc2)[C@H](CO)N1C(C)=O,.,-2,20,.,.,.,.
C[C@H]1CN([C@@H](C)CO)C(=O)c2cc(NC(=O)C3CCCCC3)ccc2O[C@@H]1CN(C)Cc1ccc(C(F)(F)F)cc1,92*,-4,15,92,38,-3,22
CC(C)NC(=O)N(C)C[C@@H]1OCCCC[C@H](C)Oc2ccc(NS(=O)(=O)c3cccs3)cc2C(=O)N([C@H](C)CO)C[C@@H]1C,-5,8,.,.,.,.,.
C[C@@H]1CN([C@H](C)CO)C(=O)Cc2cc(NC(=O)Nc3ccc4c(c3)OCO4)ccc2O[C@H]1CN(C)CC1CC1,8,0,23,.,.,.,.
O=C(C[C@H]1CC[C@H]2[C@@H](COC[C@@H](O)CN2Cc2cccc(C(F)(F)F)c2)O1)NCc1ccccc1,-35,10,-4,.,.,.,.
C[C@@H]1CCCCO[C@@H](CN(C)C(=O)Nc2ccc(F)cc2)[C@@H](C)CN([C@@H](C)CO)C(=O)c2cc(NC(=O)Nc3ccccc3)ccc2O1,79,4,-56,.,.,.,.

# Assay outcomes: PubChem BioAssay, Broad Institute
